PK Bst – pyruvate kinase (B. stearothermophilus) modulation | purified pyruvate kinase, luminescence ATP production; ribose 5-phosphate activator present at AC10 | Potency, µM | 51,000 tested, 1.2% active | AID 361; in the data active = potency below about 11 µM; inconclusive = mostly about 12 µM to 25 µM;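 the screen sought inhibitors and activators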;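 also: scaled between full activation by ribose 5 phosphate and full inhibition by luteolin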
ERK AVP inh – inhibitors of vasopressin-stimulated ERK signaling pathway; 72,000 tested, 0.99% active; Potency, µM (top dose mostly 57.5 µM), for the others: at the top dose activity, negative = inhibition, actives largely listed as inhibitors; HEK293-V1b, vasopressin-stimulated pERK AlphaScreen; AID 995; also: nearly all actives have a fitted effect of over 55% in size
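qHTS, compounds titrated on V1b-expressing HEK293 cells. Preincubation 30 min at 37C, vasopressin 25 nM for 5 min, lysis 10 min, bead incubation 5 hr at room temperature.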
Tau fil binding – binders of human tau filaments | AID 596 | 71,000 tested, 2% active | recombinant tau filaments, thioflavin S fluorescence, 15 h; filaments grown with octadecylsulfate alongside compound | Potency, µM (top dose mostly 57.1 µM), for the others: at the highest dose activity change, negative = inhibition | P10636;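 also: actives lower thioflavin S fluorescence by blocking filaments or displacing dye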
Target sequence (P10636 whole entry, looked up): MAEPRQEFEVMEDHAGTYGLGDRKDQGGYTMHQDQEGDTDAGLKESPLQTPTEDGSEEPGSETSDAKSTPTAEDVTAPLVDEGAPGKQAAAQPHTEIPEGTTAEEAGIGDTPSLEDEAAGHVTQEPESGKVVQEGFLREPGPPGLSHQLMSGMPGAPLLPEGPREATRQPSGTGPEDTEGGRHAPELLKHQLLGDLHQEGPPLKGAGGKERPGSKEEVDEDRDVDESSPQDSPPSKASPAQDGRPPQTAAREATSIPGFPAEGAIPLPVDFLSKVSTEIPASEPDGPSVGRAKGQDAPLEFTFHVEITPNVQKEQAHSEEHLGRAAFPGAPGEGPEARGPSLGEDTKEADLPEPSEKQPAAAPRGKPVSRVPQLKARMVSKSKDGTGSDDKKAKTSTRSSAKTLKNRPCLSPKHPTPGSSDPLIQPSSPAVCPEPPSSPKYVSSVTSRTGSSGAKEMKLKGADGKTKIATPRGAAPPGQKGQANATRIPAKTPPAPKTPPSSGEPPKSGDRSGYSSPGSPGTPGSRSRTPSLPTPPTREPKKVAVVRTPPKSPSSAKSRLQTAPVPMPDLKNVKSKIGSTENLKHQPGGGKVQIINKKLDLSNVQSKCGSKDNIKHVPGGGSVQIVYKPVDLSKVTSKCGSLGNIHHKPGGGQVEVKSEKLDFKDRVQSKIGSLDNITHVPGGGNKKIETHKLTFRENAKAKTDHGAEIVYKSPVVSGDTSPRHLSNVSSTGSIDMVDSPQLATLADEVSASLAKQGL
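His-tagged recombinant human tau (exons 2, 3, 10; 1 uM final) fibrillized with 30 uM sodium octadecylsulfate, 15 h at 37 C, in pH 7.4 HEPES buffer with 10 uM thioflavine S and 5 mM DTT. Reduced ThS fluorescence (450/510 nm) marks activity.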
Hsp90 Hop PPI – changes Hsp90-Hop TPR2A binding signal, up or down; AlphaScreen TPR2A-His6 binding biotin-Hsp90 C-terminal peptide; Potency, µM (doses to about 57 µM), inactives show at the top dose activity change, negative = inhibition; 71,000 tested, 0.44% active; AID 595; active = well fitted curve in either direction with a large enough effect; inconclusive = small, poorly fitted or top-dose-only effect, or another doubt
FLuc inh – firefly luciferase inhibition. purified firefly luciferase, luminescence, 8 min. Potency, µM (doses to about 57.1 µM), for inactives: at the top dose activity change, negative = inhibition, most hits filed as inhibitors. P08659. 72,000 tested, 2.2% active; also: nearly all actives have a fitted effect of over 40% in size
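Inhibition of light generation by firefly luciferase from ATP and luciferin was profiled with concentration-response curves per sample, ATP held at 10 uM within the enzyme's linear range. Plates were read by luminescence after an 8-minute ambient incubation.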
15-hLO inh – 15-hLO (ALOX15) enzyme inhibition | 74,000 tested, 1.4% active | AID 887 | Potency, µM (highest dose often 57.1 µM), inactives show at the highest dose activity change, negative = inhibition, hits mostly inhibitors | purified 15hLO-1, xylenol orange hydroperoxide absorbance; also: nearly all actives have a fitted effect of over 55% in size
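Inhibition is scored from a chromogenic endpoint. After 15 min enzyme-compound contact, arachidonic acid (50 uM final) reacts 6 min with 40 nM 15hLO-1 at room temperature, then Fe-XO reagent is added for 30 min and absorbance ratio recorded.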
* = called active by the depositor; ! = not active in a repeat; [ ] = another dose, or the depositor's remark. A selection: hits, their analogues and other compounds. The true share with any hit is near 6.1%. Unless noted, calls follow the shape of the dose curve; as a rule, active = well fitted curve in the direction sought with a large enough effect; inconclusive = small, poorly fitted or top-dose-only effect, or another doubt; inactive = no such curve, though single readings can be large; an effect the other way counts as inactive or inconclusive. Unless noted, % is scaled to controls: 0 for no effect and ±100 for the full control effect; potency is read from the fitted curve at half-maximal effect.

Screening CCOC(=O)c1cnc2c(C#N)c(C)nn2c1C returned PK Bst >57, ERK AVP inh -19.4%, Tau fil binding -3.6%, Hsp90 Hop PPI -14.2%, FLuc inh 2.3% and 15-hLO inh 9.1%.
For Cc1ccccc1-c1cc(-c2ccccc2O)n[nH]1 the results were PK Bst inactive, ERK AVP inh -18.7%, Tau fil binding inconclusive, Hsp90 Hop PPI 3.5%, FLuc inh inconclusive and 15-hLO inh 15.8µM*.
`CN=c1scc(C)n1/N=C/c1ccc(O)cc1O` gave PK Bst 1.07*, ERK AVP inh inconclusive, Tau fil binding -20.5%, Hsp90 Hop PPI -29.1%, FLuc inh 3.98µM* and 15-hLO inh -15.0%.
Screening N#CC(C(=O)NCc1ccccc1)c1nc2ccccc2nc1N1CCCC1 (stereo not given) returned PK Bst >57, ERK AVP inh -0.4%, Tau fil binding 60.8%, Hsp90 Hop PPI 0.3%, FLuc inh 1.6% and 15-hLO inh -1.1%.
For CO[C@H]1C=CO[C@]2(C)Oc3c(C)c(O)c4c(O)c(c5c(c4c3C2=O)NC2(CCN(CC(C)C)CC2)N=5)=NC(=O)C(C)=CC=C[C@@H](C)[C@@H](O)[C@@H](C)[C@@H](O)[C@@H](C)[C@@H](OC(C)=O)[C@@H]1C the results were ERK AVP inh -21.4%[25.7 µM], Tau fil binding 1.58µM*, Hsp90 Hop PPI -18.7%[26 µM], FLuc inh -1.8%[25.5 µM] and 15-hLO inh 13.6%[25.6 µM].
For O=C(Oc1ccc(-c2cn3c(n2)SCC3)cc1)c1ccccc1 the results were ERK AVP inh 15.8µM*, Tau fil binding 63.8%, Hsp90 Hop PPI -6.7%, FLuc inh 12.6µM* and 15-hLO inh -22.3%.
Cc1cc(-c2ccc(N3C(=O)CCC3=O)c(C)c2)ccc1N1C(=O)CCC1=O was read as ERK AVP inh -17.2%, Tau fil binding 13.7%, Hsp90 Hop PPI -4.3%, FLuc inh 15.8µM* and 15-hLO inh 1.1%.
For Cc1ccccc1-n1nnnc1SCC(N)=O the results were ERK AVP inh 4.8%, Tau fil binding -9.6%, Hsp90 Hop PPI -1.4%, FLuc inh -34.2% and 15-hLO inh 1.0%.
Screening O=c1cc(-c2ccc(O)cc2)oc2cc(O)ccc12 returned ERK AVP inh inconclusive and 15-hLO inh -19.3%.
CCOC(=O)CNC(=O)CSc1ncnc2c1cnn2-c1ccc(Cl)cc1 was read as PK Bst >57, ERK AVP inh -28.0%, Tau fil binding -0.6%, Hsp90 Hop PPI -3.1%, FLuc inh -2.0% and 15-hLO inh 1.3%.
Nc1c(N2CCCC2)cc(Cl)c2nonc12 was read as PK Bst >57, ERK AVP inh -14.1%, Tau fil binding 20µM*, Hsp90 Hop PPI -12.2%, FLuc inh -2.2% and 15-hLO inh -18.3%.
CCC(=O)Nc1cccc(-c2cn3ccsc3n2)c1 was read as PK Bst inactive, ERK AVP inh -9.2%, Tau fil binding 0.4%, Hsp90 Hop PPI -4.7%, FLuc inh inconclusive and 15-hLO inh 10.0%.
CCN1C(=O)/C(=C2/Sc3ccc(OC)cc3N2C)SC1=Nc1cccc(O)c1 was read as PK Bst >57, ERK AVP inh -23.0%, Tau fil binding 3.16µM*, Hsp90 Hop PPI -7.2%, FLuc inh 4.6% and 15-hLO inh -13.7%.
C/C(=N/NC1=NCCN1)c1cn(C2=NCCN2)nc1C was read as ERK AVP inh 37.7%[11.5 µM], Tau fil binding 5.2%[11.4 µM], Hsp90 Hop PPI -6.4%[11 µM], FLuc inh 3.9%[11.4 µM] and 15-hLO inh 23.4%[11.4 µM].
For COc1ccc(-c2cc(C(F)(F)F)nc(N3CCCCC3)n2)cc1OC the results were PK Bst >57, ERK AVP inh 4.3%, Tau fil binding 2.3%, Hsp90 Hop PPI 25.1µM*, FLuc inh 0.0% and 15-hLO inh inconclusive.
For COc1c(O)c(O)cc2c1oc1c3ccccc3oc(=O)c21 the results were ERK AVP inh -28.6%.
c1cn(CCCNc2ncnc3nc[nH]c23)cn1 was read as Tau fil binding 161.6%, Hsp90 Hop PPI 2.1%, FLuc inh 2.51µM* and 15-hLO inh 3.8%.
`COc1cccc(Nc2ncc3ncc(=O)n(CCC#N)c3n2)c1` gave ERK AVP inh inconclusive, Tau fil binding -7.1%, Hsp90 Hop PPI -3.2%, FLuc inh 0.9%[11.4 µM] and 15-hLO inh 2.2%.
O=c1oc2c3c4c(cc2cc1-c1nc2ccccc2[nH]1)CCCN4CCC3 was read as ERK AVP inh -22.8%, Tau fil binding inactive, Hsp90 Hop PPI 8.4%, FLuc inh 2µM* and 15-hLO inh -18.7%.
Screening COCCn1c(C)cc(C(=O)COC(=O)c2ccc3ncsc3c2)c1C returned ERK AVP inh inconclusive, Tau fil binding 7.1%, Hsp90 Hop PPI -6.6%, FLuc inh 25.1µM* and 15-hLO inh inconclusive.
Screening CNc1ccccc1 returned ERK AVP inh 23.3%, Tau fil binding -5.6%, Hsp90 Hop PPI -3.1% and 15-hLO inh -1.9%.
NC(=NCCCCCCN=C(N)/N=C(\N)Nc1ccc(Cl)cc1)/N=C(\N)Nc1ccc(Cl)cc1 was read as ERK AVP inh inconclusive, Tau fil binding 6.31µM*!, Hsp90 Hop PPI -8.2%, FLuc inh 2.1%[25.5 µM] and 15-hLO inh inconclusive.
Screening c1ccc(-c2nc3ccccc3s2)nc1 returned PK Bst inconclusive, ERK AVP inh -16.3%, Tau fil binding 1.5%, Hsp90 Hop PPI 7.7%, FLuc inh inconclusive and 15-hLO inh 4.1%.
N#CC(C(=O)NCc1ccco1)c1nc2ccccc2nc1N1CCOCC1 (stereo not given) was read as ERK AVP inh -29.8%, Tau fil binding 3.98µM*, Hsp90 Hop PPI -9.9%, FLuc inh 0.5% and 15-hLO inh -11.3%.
Screening Clc1ccccc1-c1nc(NC2CCNCC2)c2ccccc2n1 returned ERK AVP inh -11.3%, Tau fil binding -18.7%, Hsp90 Hop PPI -2.8%, FLuc inh 2.4%[2.29 µM] and 15-hLO inh -8.4%.
O=C(C1CC(c2ccccc2O)=NO1)N1CCCC1 (stereo not given) was read as PK Bst >57, ERK AVP inh inconclusive, Tau fil binding 40.9%, Hsp90 Hop PPI inconclusive, FLuc inh -2.0% and 15-hLO inh 20µM*.
O=c1c(-c2cc(O)c(O)c(O)c2)coc2cc(O)c(O)c(O)c12 was read as ERK AVP inh -3.9% and 15-hLO inh 10µM*.
`CCOC(=O)c1ccc(NC(=O)CCc2nc(-c3ccccc3)no2)cc1` gave PK Bst >57, ERK AVP inh 15.8µM*, Tau fil binding 93.4%, Hsp90 Hop PPI 15.2%, FLuc inh 0.8% and 15-hLO inh -18.0%.
Screening O=[N+]([O-])c1cccc(Cl)c1Cl returned ERK AVP inh -3.4%, Tau fil binding 4.4%, Hsp90 Hop PPI -1.5% and 15-hLO inh -3.7%.
